Data on 5 molecules can be found in PubChem BioAssay.

The nature of test [1]: small molecules captured by biotinylated probe aFSTL3 – biochemical, small-molecule microarray, fluorescence 635/667, stem cell growth factor project, primary screen (AID 1064).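 Also: measures binding of the biotinylated anti-FSTL3 antibody to printed compounds.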 To be noted: higher = more signal.
Test [2] can be described thus: binders from COS7 lysate, DM2A8 probe, primary screen, torsin A project, cell lysate, small-molecule microarray, fluorescence 635/667 (AID 1065). Conditions: higher = more signal, COS7 lysate expressing mutant human TOR1A.
Test [3] in a line: small molecules captured by biotinylated probe aFGF2 – biochemical, small-molecule microarray, fluorescence 635/667, stem cell growth factor project, primary screen (AID 1067).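 Also: measures binding of biotinylated aFGF2 protein to printed compounds on slides; z-score merges feature fluorescence and signal-to-noise across triplicate slides.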 Conditions: higher = more signal.
Test [4] is described as follows: small molecules captured by biotinylated probe aFGF10 – biochemical, small-molecule microarray, fluorescence 635/667, stem cell growth factor project, primary screen (AID 1071).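 Also: score merges 667 nm spot intensity and signal to noise from triplicate slides.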 Conditions: higher = more signal.
Test [5] concerns the target Neurogenic locus notch homolog protein 2 (Homo sapiens) (UniProt Q04721). Description: small molecules binding Notch2 protein – biochemical, small-molecule microarray, 635 nm fluorescence, stem cell growth factors, primary screen (AID 1073). Conditions: higher = more signal.
The target of test [6] is Pro-neuregulin-1, membrane-bound isoform (Homo sapiens) (UniProt Q02297). Description: small molecules binding neuregulin-1 protein – biochemical, small-molecule microarray, fluorescence 635/667, psychiatric disease protein project, primary screen (AID 1075).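 Also: score combines 667 nm spot fluorescence with signal to noise.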 To be noted: NRG1 binding, 635 nm fluorescence, higher = more signal.
Chain of Pro-neuregulin-1, membrane-bound isoform (Homo sapiens) (Q02297 whole entry, looked up, the tested form may be a part, canonical isoform): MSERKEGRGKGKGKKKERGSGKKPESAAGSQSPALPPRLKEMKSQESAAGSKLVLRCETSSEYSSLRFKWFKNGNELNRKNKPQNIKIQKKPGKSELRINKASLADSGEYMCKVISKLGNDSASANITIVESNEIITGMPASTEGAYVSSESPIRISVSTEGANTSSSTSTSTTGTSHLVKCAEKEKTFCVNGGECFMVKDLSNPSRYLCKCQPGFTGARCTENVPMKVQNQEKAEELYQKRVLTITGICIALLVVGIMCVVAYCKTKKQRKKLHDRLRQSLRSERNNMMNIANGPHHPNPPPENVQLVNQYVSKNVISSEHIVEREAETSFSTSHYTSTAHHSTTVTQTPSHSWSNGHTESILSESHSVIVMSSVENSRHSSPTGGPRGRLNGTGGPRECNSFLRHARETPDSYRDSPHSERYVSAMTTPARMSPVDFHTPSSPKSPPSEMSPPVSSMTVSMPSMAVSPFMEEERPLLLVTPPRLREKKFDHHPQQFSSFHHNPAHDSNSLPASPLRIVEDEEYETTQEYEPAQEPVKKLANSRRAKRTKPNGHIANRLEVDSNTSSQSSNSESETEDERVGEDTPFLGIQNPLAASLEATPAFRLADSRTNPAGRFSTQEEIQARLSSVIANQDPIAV
The subject of test [7] is Neuregulin-1 EGF-like domain. Put plainly: small molecules binding NRG1 EGF domain – biochemical, small-molecule microarray, 635 nm fluorescence, primary screen (AID 1081).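 Also: binding of the protein to compounds printed on small-molecule microarray slides.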 Conditions: higher = more signal.
Test [8] in a line: FRG1 expression reporter modulators in myotubes – cell-based, C2C12 myotubes, firefly/Renilla luciferase, luminescence, FRG1 inhibition for FSHD, primary screen (AID 1084). Conditions: FRG1 promoter luciferase, higher = more signal, called active from +8 up or from −8 down.
A short description of test [9]: small molecules captured by biotinylated probe aFST – biochemical, small-molecule microarray, fluorescence 635/667, stem cell growth factor project, primary screen (AID 1086).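 Also: score merges 667 nm fluorescence with signal-to-noise of each printed compound spot.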 To be noted: higher = more signal.
Test [10] can be described thus: binders of probe aHhip on microarray, primary screen, stem cell growth factor project, biochemical, small-molecule microarray, fluorescence 635/667 (AID 1087).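 Also: score merges spot fluorescence at 667nm with spot signal to noise ratio.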 Conditions: higher = more signal.
The subject of test [11] is PRMT1 (protein arginine N-methyltransferase 1). Description: small molecules binding arginine methyltransferase PRMT1 – biochemical, small-molecule microarray, 635 nm fluorescence, primary screen (AID 1088).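 Also: binding of Prmt1 protein to compounds spotted on small-molecule microarray slides.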 Conditions: higher = more signal.
Test [12] is described as follows: growth effects on S. cerevisiae YJM789 – YJM789 clinical isolate, OD600, 24 h, basal, primary screen (AID 1089).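 Also: growth of clinical yeast isolate S. cerevisiae YJM 789 seeded 1000 cells per well; test concentration not given here.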 Conditions: higher = more signal, called active from +8 up or from −8 down.
Test [13] in a line: S. pombe growth modifiers, basal conditions – strain 972, OD600, 24 h, no modulator, primary screen (AID 1090).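 Also: basal condition with compound alone and no growth modifier present; test concentration not given here.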 To be noted: S. pombe 972 growth, higher = more signal, called active from +8 up or from −8 down.
Test [14] can be described thus: budding yeast growth modifiers under rapamycin – strain BY4716, OD600, 96 h, primary screen (AID 1091). Also: test concentration not given here. Conditions: S. cerevisiae BY4716 + rapamycin, higher = more signal, called active from +8 up or from −8 down.
For test [15], the target named is Torsin-1A-interacting protein 2 (Homo sapiens) (UniProt Q8NFQ8). Description: small molecules binding lysate-expressed LULL1 – cell lysate, human LULL1 lysate, 635/667 nm fluorescence, primary screen (AID 1092).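 Also: probe is lysate of COS7 cells overexpressing human LULL1; score merges per-feature 667 nm fluorescence with signal-to-noise.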 To be noted: small-molecule microarray, hLULL1 lysate binding, 635 nm fluorescence; higher = more signal.
Chain of Torsin-1A-interacting protein 2 (Homo sapiens) (Q8NFQ8 whole entry, looked up): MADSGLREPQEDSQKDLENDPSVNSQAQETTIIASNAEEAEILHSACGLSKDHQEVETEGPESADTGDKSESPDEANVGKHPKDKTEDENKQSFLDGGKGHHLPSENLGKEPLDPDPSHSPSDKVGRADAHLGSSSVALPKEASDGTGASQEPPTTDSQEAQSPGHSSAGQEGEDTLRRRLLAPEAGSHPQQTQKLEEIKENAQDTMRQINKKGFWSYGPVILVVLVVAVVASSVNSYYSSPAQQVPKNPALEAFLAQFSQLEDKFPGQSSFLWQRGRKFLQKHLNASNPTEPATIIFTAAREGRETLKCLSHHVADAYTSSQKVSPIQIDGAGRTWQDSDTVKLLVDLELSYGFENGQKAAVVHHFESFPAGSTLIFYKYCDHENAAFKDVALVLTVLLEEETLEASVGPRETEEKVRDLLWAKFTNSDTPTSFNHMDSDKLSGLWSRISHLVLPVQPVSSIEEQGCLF
Test [16] is described as follows: optical density change of DRC41 E. coli – strain DRC41, OD650, 24 h, E. coli filamentation project, primary screen (AID 1093).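 Also: MC1000 strain lacking acrAB efflux and sulA so SOS filamentation is blocked; test concentration not given here.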 Conditions: E. coli DRC41 growth, higher = more signal, called active from +8 up or from −8 down.
A short description of test [17]: probe aLefty2 binding to arrayed compounds – biochemical, biotinylated probe, 635/667 nm fluorescence, primary screen (AID 1094).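 Also: score merges spot fluorescence near 667 nm with spot signal-to-noise ratio.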 Conditions: small-molecule microarray, higher = more signal.
Test [18] deals with Noggin (protein binding on small-molecule microarray). Put plainly: small molecules binding Noggin protein – biochemical, 635/667 nm fluorescence, primary screen (AID 1095).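 Also: score merges 667 nm feature fluorescence with signal to noise over triplicate slides.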 To be noted: 635 nm fluorescence, higher = more signal.
Test [19] has as its target Neurogenic locus notch homolog protein 3 (Homo sapiens) (UniProt Q9UM47). Description: small molecules binding NOTCH3 protein – biochemical, 635/667 nm fluorescence, primary screen (AID 1096). Conditions: small-molecule microarray, 635 nm fluorescence, higher = more signal.
A short description of test [20]: probe aEGFR binding to arrayed compounds – biochemical, biotinylated probe, 635/667 nm fluorescence, primary screen (AID 1097).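 Also: probe is a biotinylated anti-EGFR antibody binding compounds printed on slides; score combines fluorescence near 667 nm and signal to noise of each spot.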 To be noted: small-molecule microarray, higher = more signal.

SMILES strings stand for the structures. Active and inactive are the calls of the source.

Chain of Neurogenic locus notch homolog protein 2 (Homo sapiens) (Q04721 whole entry, looked up, canonical isoform): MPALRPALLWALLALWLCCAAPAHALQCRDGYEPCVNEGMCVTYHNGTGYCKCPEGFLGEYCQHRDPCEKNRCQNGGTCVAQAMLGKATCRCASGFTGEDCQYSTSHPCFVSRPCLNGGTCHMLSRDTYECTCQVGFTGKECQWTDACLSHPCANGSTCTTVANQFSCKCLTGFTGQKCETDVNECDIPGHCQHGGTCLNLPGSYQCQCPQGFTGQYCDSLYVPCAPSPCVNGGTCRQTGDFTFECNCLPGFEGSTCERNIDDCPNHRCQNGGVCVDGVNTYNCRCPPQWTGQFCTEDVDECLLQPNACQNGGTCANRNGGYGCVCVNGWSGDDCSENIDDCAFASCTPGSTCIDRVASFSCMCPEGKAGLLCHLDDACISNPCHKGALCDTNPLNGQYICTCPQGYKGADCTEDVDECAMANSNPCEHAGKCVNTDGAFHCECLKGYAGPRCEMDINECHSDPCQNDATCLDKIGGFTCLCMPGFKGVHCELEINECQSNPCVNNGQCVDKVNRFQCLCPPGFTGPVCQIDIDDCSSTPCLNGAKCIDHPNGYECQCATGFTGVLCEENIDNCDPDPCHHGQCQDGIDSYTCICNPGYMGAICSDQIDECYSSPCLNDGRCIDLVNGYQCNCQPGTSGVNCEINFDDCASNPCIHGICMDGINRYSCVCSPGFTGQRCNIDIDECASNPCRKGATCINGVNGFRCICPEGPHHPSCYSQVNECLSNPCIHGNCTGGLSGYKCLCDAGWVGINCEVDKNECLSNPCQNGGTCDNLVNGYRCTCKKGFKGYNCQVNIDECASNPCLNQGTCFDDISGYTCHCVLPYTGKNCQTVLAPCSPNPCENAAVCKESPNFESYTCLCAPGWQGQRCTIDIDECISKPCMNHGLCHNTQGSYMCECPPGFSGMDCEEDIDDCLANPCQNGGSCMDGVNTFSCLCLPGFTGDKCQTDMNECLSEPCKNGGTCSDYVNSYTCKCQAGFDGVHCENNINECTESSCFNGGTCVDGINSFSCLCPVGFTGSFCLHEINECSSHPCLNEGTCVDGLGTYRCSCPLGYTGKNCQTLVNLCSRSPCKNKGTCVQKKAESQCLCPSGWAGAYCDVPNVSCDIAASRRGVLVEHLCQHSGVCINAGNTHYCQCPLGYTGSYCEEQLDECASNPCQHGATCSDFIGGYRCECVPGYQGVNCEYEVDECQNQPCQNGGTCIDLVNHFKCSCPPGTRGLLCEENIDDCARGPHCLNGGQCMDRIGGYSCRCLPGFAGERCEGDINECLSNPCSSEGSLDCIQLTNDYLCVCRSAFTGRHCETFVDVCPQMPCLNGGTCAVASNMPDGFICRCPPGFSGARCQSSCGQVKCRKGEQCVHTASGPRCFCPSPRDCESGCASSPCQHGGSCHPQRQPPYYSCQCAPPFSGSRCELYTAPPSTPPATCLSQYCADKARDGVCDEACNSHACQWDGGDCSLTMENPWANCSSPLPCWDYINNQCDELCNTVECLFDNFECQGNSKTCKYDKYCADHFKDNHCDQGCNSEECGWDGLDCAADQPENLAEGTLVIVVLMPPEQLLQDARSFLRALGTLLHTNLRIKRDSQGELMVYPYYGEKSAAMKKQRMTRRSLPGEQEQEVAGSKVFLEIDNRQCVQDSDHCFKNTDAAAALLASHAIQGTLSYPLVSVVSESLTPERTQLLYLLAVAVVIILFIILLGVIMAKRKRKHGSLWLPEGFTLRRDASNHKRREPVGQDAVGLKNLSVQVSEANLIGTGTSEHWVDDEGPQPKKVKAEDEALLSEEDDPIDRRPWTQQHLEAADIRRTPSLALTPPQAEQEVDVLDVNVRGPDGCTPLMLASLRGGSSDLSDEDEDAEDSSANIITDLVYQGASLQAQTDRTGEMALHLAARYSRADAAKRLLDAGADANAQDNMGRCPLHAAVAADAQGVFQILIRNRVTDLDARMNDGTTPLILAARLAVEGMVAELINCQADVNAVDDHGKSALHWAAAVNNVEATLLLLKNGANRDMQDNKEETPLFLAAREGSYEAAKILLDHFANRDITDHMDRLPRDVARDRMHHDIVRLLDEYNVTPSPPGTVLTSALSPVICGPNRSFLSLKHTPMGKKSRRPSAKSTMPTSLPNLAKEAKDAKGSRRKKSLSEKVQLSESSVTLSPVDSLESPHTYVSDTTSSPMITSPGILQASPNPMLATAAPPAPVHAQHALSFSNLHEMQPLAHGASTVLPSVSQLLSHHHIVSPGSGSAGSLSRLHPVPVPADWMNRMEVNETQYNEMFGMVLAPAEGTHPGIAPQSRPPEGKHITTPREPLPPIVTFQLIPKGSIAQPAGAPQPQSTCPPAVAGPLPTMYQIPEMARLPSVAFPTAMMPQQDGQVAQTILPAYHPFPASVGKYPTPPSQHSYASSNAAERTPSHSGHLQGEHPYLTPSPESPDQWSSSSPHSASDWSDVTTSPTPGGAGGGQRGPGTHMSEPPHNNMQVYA

For `COc1ccc([C@H]2OC[C@@H]3C[C@@H](Cc4ccccc4)C(=O)N32)cc1`, the composite z-score in [1] was -0.446; in test [2], 0.466; in test [3] it was 0.0216; in test [4] it was 0.526; in test [5], 0.426; in test [6] it was -0.103. In addition, the composite z-score was 1.11 in test [7]; 0.357 in test [9]; 0.115 in test [10]; 0.758 in test [11]; 0.0239 in test [15]; -0.103 in test [17]. Further, the composite z-score in test [18] is 0.892; in [19] it was 0.75; in test [20], -0.0299. In addition, the z-score was -3.02 (inactive) in [8]; -2.03 (inactive) in test [12]; -3.18 (inactive) in test [13]; 4.07 (inactive) in [14]; -0.468 (inactive) in test [16].

As to `CC(C)OC(=O)C=C1C[C@@H](c2ccccn2)O[C@@H](c2ccccn2)O1`, the composite z-score in test [1] was -0.431; in test [2] it was -0.121; in test [3], -0.158; in test [4] it was 0.0234; in test [5], -0.538; in test [6], -0.13. Moreover, the composite z-score is 1.27 in test [7]; -0.171 in test [9]; -0.112 in [10]; 0.875 in test [11]; 0.0473 in test [15]; -0.224 in test [17]. Moreover, the composite z-score was 1.25 in [18], 0.0527 in test [19] and 0.0494 in [20]. Further, the z-score is 0.805 (inactive) in [8]; -0.0723 (inactive) in [12]; 0.228 (inactive) in [13]; -1.36 (inactive) in [14]; 0.0183 (inactive) in test [16].

Turning to `C=C(CCCC)/C(=C/C[C@@H](OC(=O)c1ccncc1)c1ccc(OCCO)cc1)c1cc(C(=O)OC)ccc1OC`, the composite z-score was -0.356 in test [1]; 0.807 in test [2]; -0.129 in [3]; 0.63 in test [4]; -0.0009 in [5]; 0.382 in test [6]. Moreover, the composite z-score in test [7] was 1.01; in test [9], -0.0132; in test [10] it was -0.217; in test [11], 1.53; in [15], 1.66; in test [17] it was -0.166. For the same molecule, the composite z-score is 0.874 in test [18], 0.975 in test [19] and -0.12 in [20]. The z-score in [8] is 5.07 (inactive); in test [12], 0.594 (inactive); in test [13], 0.199 (inactive); in [14], 0.279 (inactive); in [16], 0.22 (inactive).

On to `O=C(CS)NCCCCCCNC(=O)[C@@H]1C[C@@H]2C(=O)NCC(=O)N2[C@@H]1c1cccc(OCCO)c1`, for which the composite z-score in [1] was 0.35; in test [2], 0.024; in [3], -0.0768; in [4] it was -0.294; in [5], -0.599; in test [6], 0.668. Besides, the composite z-score is 1.46 in [7]; -0.528 in [9]; -0.274 in [10]; 1.01 in [11]; 3.09 in [15]; -0.327 in [17]. The composite z-score in test [18] is -0.07; in test [19], 0.188; in [20], -0.0662. The z-score in [8] was 0.688 (inactive); in test [12], 0.309 (inactive); in test [13] it was 0.156 (inactive); in test [14] it was 0.616 (inactive); in test [16] it was 0.456 (inactive).

Take `C=C(CC1([C@@H](NP(=O)(c2ccccc2)c2ccccc2)[C@H]2C[C@@H]2CCCC)CC1)c1ccccc1`: the composite z-score is 0.591 in test [1]; -0.417 in [2]; -0.218 in test [3]; 0.194 in test [4]; 1.42 in test [5]; 0.896 in [6]. Moreover, the composite z-score turned out to be 0.843 in test [7]; 1.07 in [9]; 0.419 in test [10]; 0.759 in test [11]; 2.53 in test [15]; 0.153 in test [17]. Also, the values for the composite z-score in [18], in test [19] and in test [20] were -0.591, 0.418 and -0.0844, respectively. Moreover, the z-score in test [8] was 2.47 (inactive); in test [12] it was -0.254 (inactive); in [13] it was 0.204 (inactive); in [14], 3.83 (inactive); in [16] it was -0.357 (inactive).
